# Screens as filed in PubChem.
# EPAC2 antag = antagonists of human EPAC2. Q8WZA2. EPAC2 GEF exchange of Rap1B-BODIPY-GDP, fluorescence. Potency, µM (doses to about 114 µM), for the others: at the highest dose activity, negative = inhibition, actives largely listed as inhibitors. AID 720708. actives 0.18% (n = 360,000); also: potency is read from the fitted curve at half-maximal effect; % is scaled to controls: 0 for no effect and ±100 for the full control effect; nearly all actives have a fitted effect of over 45% in size
# EPAC1 antagonist = EPAC1 (human) antagonism. Potency, µM (top dose mostly 115 µM), for the others: at the highest dose activity change, negative = inhibition, actives largely listed as inhibitors. EPAC1 GEF assay, Rap1b-BODIPY-GDP exchange fluorescence. actives 0.14% (n = 360,000);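 also: potency is read from the fitted curve at half-maximal effect; plate controls were vehicle for no effect and positive control for full effect; nearly all actives have a fitted effect of over 50% in size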
# EPAC1 agonist = agonists of human EPAC1 | O95398 | EPAC1 agonist qHTS, biochemical assay; response scale: 100% = response to 6.5 mM cAMP | Potency, µM (highest dose often 154 µM), without a hit: top-dose activation, hits mostly activators | actives 0.073% (n = 360,000) | AID 720707; also: potency is read from the fitted curve at half-maximal effect; nearly all actives have a fitted effect of over 60% in size
#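 Normalized to 6.5 mM cAMP, activity reflects EPAC1-catalysed release of BODIPY-GDP from Rap1B, followed kinetically over 30 min at 480 nm excitation, 540 nm emission. Reaction contained 100 nM EPAC1, 250 nM Rap1B-BODIPY-GDP, 50 uM GDP.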
# FBPA coupling cs = coupling enzyme interference in Giardia aldolase counter-screen | coupling enzyme system counterscreen, AmpLite Red fluorescence | activity change, negative = inhibition, % at 58.2 µM, hits read low | actives 0.67% (n = 290,000) | AID 2472; in the data active = activity change below about -30%; also: % is scaled to controls: 0 for no effect and ±100 for the full control effect
#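 Coupling enzymes only (glyceraldehyde-3-phosphate) + compound, at 57.5 uM final, 10 min RT; add substrate/coupling/AmpLite Red mix, 20 min RT; fluorescence ex 525/em 598 nm. Actives flag coupling-system interference.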
# USP1-UAF1 inh = blocks the human USP1/UAF1 deubiquitinase complex; AID 743255; recombinant USP1/UAF1, Ub-Rhodamine cleavage fluorescence; O94782; Potency, µM (highest dose often 57.1 µM), for inactives: top-dose activity change, negative = inhibition, hits mostly inhibitors; actives 0.23% (n = 390,000); also: potency is read from the fitted curve at half-maximal effect; % is scaled to controls: 0 for no effect and ±100 for the full control effect; nearly all actives have a fitted effect of over 60% in size
#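 USP1/UAF1 complex at 1 nM was preincubated with compound for 15 min at room temperature, then Ub-Rho substrate (150nM final) was added. Fluorescence (480/540 nm) was read kinetically, 6 reads every 60 seconds.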
# EPAC2 agonist = EPAC2 (human) agonism. Q8WZA2. EPAC2 activation, biochemical qHTS; response scale: 100% = 6.5 mM cAMP response. Potency, µM (top dose mostly 154 µM), for the others: top-dose activation, usual class: activators. actives 0.079% (n = 360,000). AID 720711; also: potency is read from the fitted curve at half-maximal effect; nearly all actives have a fitted effect of over 50% in size
#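 Compounds were added across a concentration range to EPAC2 (100 nM), RAP1B-BODIPY-GDP (250 nM) and GDP (50 uM). After 5 min at room temperature, fluorescence was recorded at 5-min intervals for 30 min.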
# Active calls of the source: *; ? = inconclusive; · = no result shown; [ ] = remark or other dose. Only some compounds are listed: those with a hit (about 0.87% of all), similar ones and a draw of the others. Unless noted, calls follow the shape of the dose curve; as a rule, active = well fitted curve in the direction sought with a large enough effect; inconclusive = small, poorly fitted or top-dose-only effect, or another doubt; inactive = no such curve, though single readings can be large; an effect the other way counts as inactive or inconclusive.
SMILES,EPAC2 antag,EPAC1 antagonist,EPAC1 agonist,FBPA coupling cs,USP1-UAF1 inh,EPAC2 agonist
N#C/C(=C\c1ccccn1)c1nc2ccccc2s1,25.1µM*,?,-42.0%,-1.2,424.4%,-106.7%
CCCCOC(=O)c1ccc(NC(=O)c2ccc3c(c2)CCCN3S(C)(=O)=O)cc1,·,·,·,·,-15.5%,·
O=C(c1ccc(Cl)cc1)C1C2C(=O)N(c3ccccc3)C(=O)C2C2CCCN21 (stereo not given),8.5%,-3.7%,2.1%,-1.4,-6.7%,1.3%
O=C1Nc2ccc(S(=O)(=O)NCCCO)c3cccc1c23,8.3%,-5.4%,-5.8%,0.5,-12.9%,3.1%
C/C(Cn1nnc([N+](=O)[O-])n1)=N\NC(=O)c1ccccc1Cl,13.3%,19.6%,5.1%,-40.0*,-5.3%,7.3%
CS(=O)(=O)N(Cc1cc2ccccc2[nH]c1=O)C1CCCCC1,-1.8%,-15.0%,7.0%,4.6,-8.3%,8.0%
CCN1/C(=C/c2cc[n+](C)cc2)C=Cc2cc(C)ccc21,-19.7%,-4.1%,-9.4%,-50.2*,?,-11.5%
CCN(c1ccccc1)S(=O)(=O)c1ccc(Cl)c(NC(=O)COC(=O)c2ccc(O)cc2)c1,-5.3%,-0.3%,-2.0%,3.4,-16.6%,1.1%
COc1ccc(OC)c(Nc2cc3ccccc3c(=O)[nH]2)c1,2.2%,?,3.3%,·,5.01µM*,13.5%
Cc1cnc(C(=O)N(CCCn2ccnc2)C2C(=O)Nc3ccccc3N=C2c2ccccc2)cn1 (stereo not given),17.0%,-10.6%,-3.1%,·,·,13.2%
CCOc1cc(C(=O)N(CC)CC(=O)Nc2c(F)cccc2F)ccc1OCC(=O)N1CCOCC1,25.8%,10.7%,-6.5%,·,-13.6%,11.9%
Nn1cnnc1N/N=C\c1ccc(-c2ccccc2[N+](=O)[O-])o1,-2.6%,-10.1%,-1.4%,-49.2*,?,-3.5%
COc1ccc(C(CC(=O)N2CCCC2)c2c(OC)cc(OC)c3c(-c4ccccc4)cc(=O)oc23)cc1 (stereo not given),?,?,8.1%,3.8,-38.8%,9.1%
COc1ccc(NCc2nnc(SCC(=O)N3CCCc4ccccc43)n2C)cc1,4.0%,0.3%,-0.7%,-38.3*,-18.6%,3.7%
COc1ccc(-n2cnc3scc(-c4ccc(OC)c(OC)c4)c3c2=O)cc1,?,-23.5%,1.8%,1.1,1.9%,10.4%
O=C1C=CC(c2ccccc2)(c2ccccc2)CC1,44.7µM*,4.1%,1.3%,·,-7.9%,11.6%
CCCCn1c(NC(C)=O)c(C#N)c2nc3ccccc3nc21,-3.6%,1.3%,5.7%,-58.7*,-21.8%,8.8%
COc1ccccc1NC(=O)c1sc2nc(C)c(C(=O)Nc3ccc(C)cc3C)c(-c3ccco3)c2c1N,·,·,·,·,16.6%,·
CCC(C)CCN1C(Nc2ccccc2)=NC[C@@H]1C (stereo not given in full),11.9%,-4.5%,-10.6%,0.4,-12.9%,0.7%
CC(C)Cc1csc(NC(=O)c2ccc(F)cc2)c1C(=O)O,-1.4%,35.5µM*,4.9%,-20.9,-25.1%,-2.1%
Cc1cc(N2CCCC2)ccc1/C=C1/C(=O)N(C)C(=S)N1C,18.2%,-6.9%,-3.4%,0.0,?,0.6%
Cc1ccc(/C=N/NC(=O)c2cccc(S(=O)(=O)Nc3ccccc3Cl)c2)s1,-1.7%,-10.8%,11.4%,-33.6*,-19.0%,9.1%
COc1ccccc1NC(=O)c1sc2nc(Cc3ccccc3)cc(C(F)(F)F)c2c1N,79.4µM*,-8.7%,2.5%,-2.8,?,-5.8%
CCOC(=O)c1c(C)n(-c2ccc(C)cc2)c2c(C(C(C)=O)C(=O)O)c(Br)c(O)c(O)c12 (stereo not given),-2.1%,0.0%,0.0%,-34.4*,-21.3%,4.8%
O=c1[nH]c(Nc2ccccc2)cc2ccccc12,?,50.1µM*,-5.7%,-5.6,2.51µM*,5.8%
